# From PubChem BioAssay
# The list is not random: actives were taken first. Their share in the collection is about 11%.
# HP1b binding inh = HTS for Inhibitors of HP1-beta Chromodomain Interactions with Methylated Histone Tails; Chromobox protein homolog 1 (Homo sapiens), P83916; AlphaScreen HP1-beta / biotin-H3K9me3 peptide binding; Potency, µM (top dose mostly 114 µM), inactives show at the highest dose activity change, negative = inhibition, usual class: inhibitors; 390,000 compounds, 0.56% hits; AID 540317, 2011; note: nearly all actives have a fitted effect of over 70% in size
#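 HP1-beta protein (50 nM final) preincubated 30 min at room temperature with biotinylated H3(1-18)K9me3 peptide (50 nM) in PBS pH 7.4, 0.01% Tween-20, then compound added for 30 min. AlphaScreen streptavidin donor/nickel chelate acceptor beads (10 ug/mL final), 30 min dark, luminescence read.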
# JMJD2A Tudor = qHTS Assay for Inhibitors of JMJD2A-Tudor Domain | 390,000 compounds, 4.4% hits | Lysine-specific demethylase 4A (Homo sapiens), O75164 | Potency, µM (top dose mostly 114 µM), inactives show at the top dose activity change, negative = inhibition, most hits filed as inhibitors | AlphaScreen JMJD2A-Tudor / H3K4me3 peptide binding; note: % is set by controls: 0 for no effect and ±100 for the full control effect; nearly all actives have a fitted effect of over 50% in size
# L3MBTL1 block = qHTS Assay for the Inhibitors of L3MBTL1 | AlphaScreen L3MBTL1–H3K9me1 peptide binding | Lethal(3)malignant brain tumor-like protein 1 (Homo sapiens), Q9Y468 | Potency, µM (top dose mostly 57.1 µM), for the others: at the highest dose activity, negative = inhibition, hits mostly inhibitors | 230,000 compounds, 0.66% hits | AID 485360, 2010; note: % is set by controls: 0 for no effect and ±100 for the full control effect; nearly all actives have a fitted effect of over 60% in size
# Target sequence (Q9Y468 whole entry, looked up): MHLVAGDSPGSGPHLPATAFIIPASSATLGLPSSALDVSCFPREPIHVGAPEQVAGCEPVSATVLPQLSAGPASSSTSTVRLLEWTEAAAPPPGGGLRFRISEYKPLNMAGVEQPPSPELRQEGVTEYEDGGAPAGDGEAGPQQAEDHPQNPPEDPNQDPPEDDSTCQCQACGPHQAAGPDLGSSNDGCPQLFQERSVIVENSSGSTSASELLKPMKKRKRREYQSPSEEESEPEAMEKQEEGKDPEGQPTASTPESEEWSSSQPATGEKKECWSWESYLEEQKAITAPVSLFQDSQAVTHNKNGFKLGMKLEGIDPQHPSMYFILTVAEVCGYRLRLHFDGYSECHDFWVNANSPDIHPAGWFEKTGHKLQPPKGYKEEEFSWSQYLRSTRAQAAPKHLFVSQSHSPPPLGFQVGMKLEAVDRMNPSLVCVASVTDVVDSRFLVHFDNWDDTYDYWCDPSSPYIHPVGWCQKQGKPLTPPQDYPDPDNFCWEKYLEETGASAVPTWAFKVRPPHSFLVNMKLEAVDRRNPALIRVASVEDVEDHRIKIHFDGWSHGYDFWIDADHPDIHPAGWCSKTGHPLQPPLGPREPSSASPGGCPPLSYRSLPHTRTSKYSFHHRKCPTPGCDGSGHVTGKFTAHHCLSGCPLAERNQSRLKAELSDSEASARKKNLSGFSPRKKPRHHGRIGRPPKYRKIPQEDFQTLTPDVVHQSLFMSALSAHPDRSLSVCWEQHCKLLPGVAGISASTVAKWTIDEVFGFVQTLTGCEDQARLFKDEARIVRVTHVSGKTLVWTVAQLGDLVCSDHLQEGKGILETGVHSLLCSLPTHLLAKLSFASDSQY
#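 AlphaScreen proximity signal between nickel-chelate acceptor and streptavidin donor beads (final 10 ug/mL) reports binding of 50 nM L3MBTL1 to 75 nM biotin-H3 K9me1 peptide; complex incubated with compounds 30 min at room temperature; cefsulodin titration as control.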
# BAZ2B inh = qHTS Assay for Inhibitors of BAZ2B; AlphaScreen BAZ2B-H3K14Ac peptide displacement; Potency, µM (top dose mostly 114 µM), inactives show top-dose activity change, negative = inhibition, usual class: inhibitors; 360,000 compounds, 4.4% hits; AID 504333, 2011; note: % is set by controls: 0 for no effect and ±100 for the full control effect; nearly all actives have a fitted effect of over 60% in size
#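 Protein-peptide AlphaScreen: BAZ2B 50 nM, b-H3K14Ac 50 nM, 1x PBS pH 7.4 + 0.01% Tween-20. Preincubation 30 min RT; cpd 30 min RT (top 110 uM); beads 20 min RT, light-protected.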
# G9a inh = qHTS Assay for Inhibitors of Histone Lysine Methyltransferase G9a; AID 504332, 2011; 350,000 compounds, 8.8% hits; G9a H3K9 monomethylation, AlphaScreen, 2 h; Histone-lysine N-methyltransferase EHMT2 (Homo sapiens), Q96KQ7; Potency, µM (top dose mostly 102 µM), for inactives: at the highest dose activity, negative = inhibition, most hits filed as inhibitors; note: % is set by controls: 0 for no effect and ±100 for the full control effect; nearly all actives have a fitted effect of over 75% in size
#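 AlphaScreen detection with an anti-monomethyl H3K9 antibody quantified product after a 2 h room-temperature reaction containing 500 nM biotinylated H3K9 peptide, 20 µM SAM and 20 nM enzyme, which had been preincubated 15 min with compound.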
# * hit, by the source's call; u = inconclusive; x = no result shown; [ ] = dose if it differs, or a comment. Calls come from the whole dose curve; as a rule, active = well fitted inhibition curve with a large enough effect; inconclusive = small, poorly fitted or top-dose-only effect; inactive = no such curve, though single readings can be large or run the other way. Potency is the fitted concentration of half-maximal effect.
SMILES,HP1b binding inh,JMJD2A Tudor,L3MBTL1 block,BAZ2B inh,G9a inh
Cc1ccc(S(=O)(=O)N2CCN(c3nc(-c4cccs4)nc4c3ncn4COC(=O)C(C)(C)C)CC2)cc1,30.0%,-16.3%,x,x,x
CN(C)C(CNC(C(=O)Nc1ccc([N+](=O)[O-])cc1Br)c1ccccc1)c1ccccc1 (stereo unspecified),u,35.5µM*,-4.1%,x,u
CC(=O)N1CCC(=NNS(=O)(=O)c2ccc(C)c([N+](=O)[O-])c2)CC1,30.8%,-13.1%,x,7.2%,11.2µM*
COc1cc2[nH]c(=S)nc(NCCc3ccc(S(N)(=O)=O)cc3)c2cc1OC,116.0%,-15.2%,-6.0%,-23.9%,12.6µM*
Cc1nn2c(=S)[nH]nc2[nH]c1=O,-16.3%,28.2µM*,6.3%,x,7.08µM*
COc1ccccc1N1CCN(C(=O)c2ccc3c(c2)NC(=O)C(CSCc2ccccc2C)N3)CC1 (stereo unspecified),x,x,x,50.1µM*,u
NC1=NC(S)C2N=CN=C2N1 (stereo unspecified),x,x,x,x,25.1µM*
O=[N+]([O-])c1cccc(-c2nc(NCc3ccccc3)c3ccccc3n2)c1,5.1%,-17.4%,-7.6%,u,u
Cc1cc2oc(=O)cc(CN(C)Cc3cccc(F)c3)c2cc1C,71.9%,45.7%,x,26.0%,-0.5%[2.33 µM]
CCCN1CNc2c(c(=O)[nH]c(=S)n2CCc2ccc(OC)cc2OC)C1,42.0%,-8.8%,x,x,x
O=c1[nH]c2ccccc2nc1/C=C/c1ccc(Cl)cc1,7.6%,10µM*,x,-2.5%,-5.1%
O=c1c2ccccc2sc2nc(C3CCCCC3)n(Cc3ccco3)c(=O)c12,9.1%,-24.6%,x,u,u
COc1ccc(OCc2ccc(-c3nc(C#N)c(N4CCN(C)CC4)o3)o2)cc1,u,56.2µM*,x,31.6µM*,17.8µM*
CCCSC1=C(C#N)C(c2cccs2)C(C(=O)Nc2ccccc2)=C(C)N1 (stereo unspecified),82.0%,-7.5%,-6.0%,-2.4%,u
COCC1CCCN(Cc2cn(Cc3ccccc3)nc2-c2cc3ccccc3o2)C1 (stereo unspecified),24.7%,-27.5%,-23.4%,-22.0%,-30.0%
OCC1OC(Oc2cccc3ccccc23)C(O)C(O)C1O (stereo unspecified),24.4%,10.5%,x,7.1%,12.6%
O=C1CCc2cc(Cl)c(S(=O)(=O)Nc3ccc(Cl)c(Cl)c3)cc2N1,x,-14.2%,x,x,x
Cc1ccccc1-c1noc(-c2ccc(N3CCC(C)CC3)c([N+](=O)[O-])c2)n1,32.4%,-17.9%,x,-13.7%,-23.4%[59 µM]
O=S(=O)(Nc1ccc(-n2cccc2)cc1)c1ccc(Cl)c(Cl)c1,-23.5%,u,-21.2%,u,u
CCc1cccc(NC(=O)CC2Oc3ccc(C)cc3NC2=O)c1 (stereo unspecified),7.3%,1.5%,x,-26.1%,-11.3%[59 µM]
CCc1cc(C)cc(OCCNC(=O)c2ncn[nH]2)c1,30.2%,u,-26.6%,50.1µM*,8.4%[59 µM]
COc1ccc(-c2nnc(SCC(=O)Nc3cccc(Cl)c3C)nc2-c2ccc(OC)cc2)cc1,-5.9%,u,x,-25.8%,-29.4%[59 µM]
Cc1ccc(N2C(N)=C(C#N)C(c3cc(CN4CCOCC4)cs3)C3=C2CC(C)(C)CC3=O)cc1 (stereo unspecified),24.6%,-8.8%,x,-13.2%,50.1µM*
Nc1nc(N)c(S(=O)(=O)c2ccccc2)c(Nc2ccc(F)cc2)n1,12.6%,-14.6%,x,-12.4%,-7.2%[59 µM]
C/C(=N/Nc1ccnc2cc(Cl)ccc12)c1ccc(N)cc1,-8.1%,u,-14.9%,44.7µM*,1.78µM*
SMILES,HP1b binding inh,JMJD2A Tudor,L3MBTL1 block,BAZ2B inh,G9a inh
CCOC(=O)c1cnc2c(C)c(Cl)ccc2c1Nc1ccc(N2CCOCC2)cc1,-26.7%,u,x,10µM*,7.94µM*
Cc1cc(=O)n(CC(=O)N2CCCc3ccccc32)c2c1c(C)nn2-c1cccc(F)c1,3.7%,-12.0%,x,-4.8%,12.5%[59 µM]
O=c1oc2ccccc2nc1/C=C(O)/C=C\c1ccccc1,24.3%,-20.7%,-9.4%,u,56.2µM*
CCOc1cc(/C=N/NC(=O)c2ccc(-c3csc(Nc4ccc(C)cc4)n3)cc2)ccc1OCC(=O)O,18.4%,u,-16.6%,25.1µM*,44.7µM*
O=C(Nc1ccccc1C(=O)O)c1ncn[nH]1,30.9%,-27.9%,-1.8%,u,10µM*
Cc1ccc(C(C)C)cc1OCC(=O)NCCCn1ccnc1,38.9%,-22.8%,-3.2%,x,x
Cc1cccc(NC(=O)CSc2nc(=O)n(Cc3cccnc3)c3c2CCC3)c1C,-8.3%,-8.8%,x,-0.8%,5.6%[59 µM]
Cc1ccccc1-n1c(=O)c2ccccc2n2c(=O)[nH]nc12,38.5%,3.8%[57.1 µM],-7.5%,-3.2%,12.2%[59 µM]
O=C(O)COc1ccccc1C(Nc1cccnc1)c1cc(Cl)c2cccnc2c1O (stereo unspecified),u,22.4µM*,x,20µM*,2.82µM*
COc1ccc(N2CCC(CNC(=S)Nc3ccc(C)cc3C)C2)cc1 (stereo unspecified),u,28.2µM*,x,15.8µM*,u
Cc1ccc(Cl)cc1N1CCN(C(=O)CSc2nnc3n2C(C)(C)Cc2ccccc2-3)CC1,41.3%,89.1µM*,-4.8%,3.2%,8.91µM*
COc1cc(C(C(=O)NC2CCCCC2)N(C(=O)Cc2c[nH]c3ccccc23)c2ccccc2C)cc(OC)c1OC (stereo unspecified),0.0%,-29.5%,-13.8%,u,39.8µM*
COC(=O)c1[nH]c2cc(OC)c(OC)cc2c1NC(=O)Oc1ccccc1,1.4%,u,x,-38.8%,2.82µM*
Cc1ccc(O)c(N=Nc2nccs2)c1,u,35.5µM*,u,10µM*,u
CNC(=O)C(=O)Nc1cc2c3c(c1)C(C)C(=O)N3CCC2 (stereo unspecified),29.7%,-1.6%,x,-22.5%,1.41µM*
COc1ccc(C(=O)NC(c2ccc(Cl)cc2)c2cc(Cl)c3cccnc3c2O)cc1 (stereo unspecified),32.9%,4.8%,x,5.2%,19.5%[59 µM]
Cc1ccsc1CCN1C(=O)N(c2ccccc2)C(=O)C1CC(=O)Nc1ccc(F)cc1 (stereo unspecified),43.1%,-12.6%,x,-12.4%,9.1%[59 µM]
CSc1nncn1/N=C/c1ccc([N+](=O)[O-])cc1,26.0%,-3.1%,-1.5%,-16.0%,-1.7%
Cc1ccccc1Nc1c(-c2cccnc2)nc2ccccn12,37.7%,-6.6%[11.4 µM],x,-31.1%,4.5%
CSc1cccc(NC(=S)N(CCCN2CCCC2)Cc2cccn2Cc2ccc(Cl)cc2)c1,-13.7%,20µM*,x,25.1µM*,35.5µM*
CCC(C)C(=O)Nc1nc(C)c(-c2csc(Nc3ccc(Cl)cc3)n2)s1 (stereo unspecified),-22.5%,u,-3.8%,u,2.1%[0.501 µM]
O=C1CN(S(=O)(=O)c2cc(C(F)(F)F)ccc2Cl)CCN1,29.8%,-3.5%,-5.7%,3.2%,17.1%[12.7 µM]
Cc1ccc(NC(=O)C2CC2c2ccccc2)c([N+](=O)[O-])c1 (stereo unspecified),-10.9%,u,-18.6%,u,39.8µM*
Cc1cccc2cc(CN(CC3CCCO3)C(=O)c3ccco3)c(=O)[nH]c12 (stereo unspecified),36.2%,-6.0%,0.0%,-29.3%,50.1µM*
Cc1ccc(/C(O)=C/c2nc3ccccc3oc2=O)cc1,33.6%,-0.4%,0.8%,-31.4%,28.2µM*
